Measurements taken from PubChem BioAssay (NCATS).
Results filed as inconclusive are left out. The source made the active and inactive calls. Unless noted, calls come from the whole dose curve; as a rule, active = well fitted curve in the direction sought with a large enough effect; inconclusive = small, poorly fitted or top-dose-only effect, or another doubt; inactive = no such curve, though single readings can be large; an effect the other way counts as inactive or inconclusive.

Tests used:
[1] = target: Tumor susceptibility gene 101 protein (Homo sapiens) (UniProt Q99816); assay: qHTS Assay for Iinhibitors of HIV-1 Budding by Blocking the Interaction of PTAP/TSG101: Hit Validation (AID 651600); note: % is set by controls: 0 for no effect and ±100 for the full control effect; nearly all actives have a fitted effect of over 70% in size
Tumor susceptibility gene 101 protein (Homo sapiens), sequence (Q99816 whole entry, looked up, the tested form may be a part): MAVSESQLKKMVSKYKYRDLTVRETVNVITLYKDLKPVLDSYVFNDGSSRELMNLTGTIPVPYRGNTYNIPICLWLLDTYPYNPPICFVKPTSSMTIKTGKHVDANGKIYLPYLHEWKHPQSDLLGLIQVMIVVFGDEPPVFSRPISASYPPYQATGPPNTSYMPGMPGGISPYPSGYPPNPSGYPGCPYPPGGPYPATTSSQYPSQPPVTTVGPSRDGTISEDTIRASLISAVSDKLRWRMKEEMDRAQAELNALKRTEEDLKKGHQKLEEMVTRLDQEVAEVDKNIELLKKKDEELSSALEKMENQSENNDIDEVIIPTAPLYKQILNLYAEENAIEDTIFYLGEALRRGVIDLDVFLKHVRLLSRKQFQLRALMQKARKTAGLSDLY
Procedure, shortened: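 FITC-PTAP peptide (50 nM final) binding to Tsg101 binding domain (10 uM final) was measured by polarization after 20 min at r.t. with compounds, in 10 mM HEPES pH 7.5 buffer with 0.15 M NaCl and 0.01% Tween 20.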

[2] = target: Rap guanine nucleotide exchange factor 4 (Homo sapiens) (UniProt Q8WZA2); assay: Confirmatory qHTS for antagonist of cAMP-regulated guanine nucleotide exchange factor 4 (EPAC2) (AID 1645885); note: % is set by controls: 0 for no effect and ±100 for the full control effect; nearly all actives have a fitted effect of over 25% in size
[3] = target: Rap guanine nucleotide exchange factor 3 (Homo sapiens) (UniProt O95398); assay: Counterscreen qHTS for agonist of cAMP-regulated guanine nucleotide exchange factor 3 (EPAC1) (AID 1645889); note: nearly all actives have a fitted effect of over 40% in size; note: potency is the fitted concentration of half-maximal effect; for activation: % of control where 0% means no effect
Rap guanine nucleotide exchange factor 3 (Homo sapiens), sequence (O95398 whole entry, looked up): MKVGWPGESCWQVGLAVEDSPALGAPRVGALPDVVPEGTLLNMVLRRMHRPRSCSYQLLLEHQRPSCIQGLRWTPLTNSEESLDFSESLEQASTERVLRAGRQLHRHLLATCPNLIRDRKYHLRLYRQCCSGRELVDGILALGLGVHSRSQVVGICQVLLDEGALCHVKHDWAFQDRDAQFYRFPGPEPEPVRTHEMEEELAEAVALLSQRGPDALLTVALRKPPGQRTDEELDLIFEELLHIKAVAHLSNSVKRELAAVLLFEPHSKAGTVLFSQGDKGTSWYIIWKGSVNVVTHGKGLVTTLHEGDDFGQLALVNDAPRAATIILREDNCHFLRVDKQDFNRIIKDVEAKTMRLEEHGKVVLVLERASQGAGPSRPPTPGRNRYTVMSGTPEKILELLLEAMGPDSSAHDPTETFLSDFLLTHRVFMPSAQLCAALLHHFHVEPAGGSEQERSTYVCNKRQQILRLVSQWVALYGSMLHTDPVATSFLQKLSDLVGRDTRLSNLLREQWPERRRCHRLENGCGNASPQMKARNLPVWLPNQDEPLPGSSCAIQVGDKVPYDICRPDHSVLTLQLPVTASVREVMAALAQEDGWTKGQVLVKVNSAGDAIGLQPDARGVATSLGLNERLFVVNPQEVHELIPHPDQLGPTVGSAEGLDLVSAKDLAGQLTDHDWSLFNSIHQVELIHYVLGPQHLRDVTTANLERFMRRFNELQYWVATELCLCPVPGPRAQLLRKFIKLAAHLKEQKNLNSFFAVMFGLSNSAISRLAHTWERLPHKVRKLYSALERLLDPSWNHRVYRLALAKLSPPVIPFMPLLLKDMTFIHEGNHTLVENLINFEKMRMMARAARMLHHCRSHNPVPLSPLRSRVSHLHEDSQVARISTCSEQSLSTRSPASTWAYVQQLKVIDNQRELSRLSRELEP
Procedure, shortened: (§1)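 Rap1B–BODIPY-GDP (250 nM) with 50 uM GDP; compounds pin-transferred to 9.74 nM–152 uM final (activator) or from 7.32 nM upwards (inhibitor). Fluorescence Ex/Em 480/540 nm read at 5 and 30 min, then after adding cAMP or buffer, at room temperature.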

[4] = target: DNA repair nuclease/redox regulator APEX1 (Homo sapiens) (UniProt P27695); assay: qHTS Validation Assay for Inhibitors of the Human Apurinic/apyrimidinic Endonuclease 1 (APE1) (AID 1705;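 note: TAMRA fluorescence gain over two minutes as APE1 cuts a quenched THF abasic duplex; series mostly up to about 57 µM; % is set by controls: 0 for no effect and ±100 for the full control effect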)
DNA repair nuclease/redox regulator APEX1 (Homo sapiens), sequence (P27695 whole entry, looked up): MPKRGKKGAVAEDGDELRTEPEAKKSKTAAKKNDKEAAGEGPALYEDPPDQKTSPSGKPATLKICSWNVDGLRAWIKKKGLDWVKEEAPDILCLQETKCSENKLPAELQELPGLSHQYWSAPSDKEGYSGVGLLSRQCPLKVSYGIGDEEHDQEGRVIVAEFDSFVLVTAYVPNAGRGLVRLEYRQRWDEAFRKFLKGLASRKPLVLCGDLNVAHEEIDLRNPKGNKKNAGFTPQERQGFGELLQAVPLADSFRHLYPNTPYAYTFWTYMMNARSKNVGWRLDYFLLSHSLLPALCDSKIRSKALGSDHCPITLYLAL
Procedure, shortened: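 Activity read as rising fluorescence (598 nm emission, 525 nm excitation) from incision of a TAMRA/BHQ-2 duplex carrying a THF abasic site (50 nM). Compound and enzyme sat 15 min at RT before substrate start; signal change between first and third 60-s reads.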

[5] = Counterscreen for APE1 Inhibitors: Fluorescent Dye Displacement Validation Assay (AID 1707);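 note: plate controls were ThO with dsDNA and no compound for no effect and ThO without dsDNA for full effect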
Procedure, shortened: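 Thiazole Orange displacement from dsDNA: 250 nM ThO with 50 nM TAMRA-labelled abasic-site (tetrahydrofuran) duplex in 50 mM Tris-HCl pH7.5, 50mM NaCl, 2 mM MgCl2, 0.01% Tween-20. Loss of endpoint fluorescence (ex 480 nm, em 540 nm) flags DNA binders.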

[6] = qHTS for differential inhibitors of proliferation of Plasmodium falciparum line 7G8 (AID 1815);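 note: parasite growth measured after three days of incubation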; note: potency is the fitted concentration of half-maximal effect
[7] = qHTS for differential inhibitors of proliferation of Plasmodium falciparum line 3D7 (AID 1876); note: potency is the fitted concentration of half-maximal effect
[8] = qHTS for differential inhibitors of proliferation of Plasmodium falciparum line D10 (AID 1877);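 note: parasites grown with compound for 72 h before DNA staining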; note: potency is the fitted concentration of half-maximal effect
[9] = qHTS for differential inhibitors of proliferation of Plasmodium falciparum line Dd2 (AID 1882); settings: Potency: Plasmodium falciparum Dd2 proliferation inhibition; note: nearly all actives have a fitted effect of over 65% in size; note: potency is the fitted concentration of half-maximal effect
Procedure, shortened: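 Dd2-infected erythrocytes (0.3% parasitemia, 2.5% hematocrit final) incubated with compound 72 h at 37 C, 5% CO2; lysed with saponin/Triton buffer containing SYBR Green I, incubated overnight in the dark, then read by fluorescence (485/535 nm). Normalized to 0.29 uM artemisinin and DMSO.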

[10] = qHTS for differential inhibitors of proliferation of Plasmodium falciparum line W2 (AID 1883); settings: Potency: Plasmodium falciparum W2 proliferation inhibition;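 note: parasites grown with compound for 72 h before lysis and staining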; note: potency is the fitted concentration of half-maximal effect
[11] = qHTS for differential inhibitors of proliferation of Plasmodium falciparum line HB3 (AID 1886); settings: Potency: Plasmodium falciparum HB3 proliferation inhibition;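 note: parasites grown with compound for 72 h before SYBR Green readout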; note: potency is the fitted concentration of half-maximal effect
[12] = target: Ferritin light chain (Equus caballus) (UniProt P02791); assay: qHTS Validation Assay for Identification of Novel General Anesthetics (AID 2323); note: series mostly up to about 77 µM; % is set by controls: 0 for no effect and ±100 for the full control effect
Ferritin light chain (Equus caballus), sequence (P02791 2-175 limits assumed): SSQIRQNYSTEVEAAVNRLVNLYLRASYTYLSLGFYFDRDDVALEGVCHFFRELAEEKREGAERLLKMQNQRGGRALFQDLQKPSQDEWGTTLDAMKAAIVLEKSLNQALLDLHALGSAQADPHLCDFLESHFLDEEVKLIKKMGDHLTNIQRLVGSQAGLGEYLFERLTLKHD
Procedure, shortened: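 Competitive displacement of the profluorescent anesthetic 1-AMA (50% saturated, PBS) from 10 uM apoferritin, 10 min, room temperature. Activity is normalized 380/535 nm fluorescence; concentration-response fitted with a four-parameter Hill equation.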

[13] = target: ATP-dependent DNA helicase Q1 (Homo sapiens) (UniProt P46063); assay: qHTS Validation Assay for Inhibitors of RecQ-Like Dna Helicase 1 (RECQ1) (AID 2353);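 note: plate controls were DMSO vehicle for no effect and enzyme-free control for full effect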
ATP-dependent DNA helicase Q1 (Homo sapiens), sequence (P46063 whole entry, looked up): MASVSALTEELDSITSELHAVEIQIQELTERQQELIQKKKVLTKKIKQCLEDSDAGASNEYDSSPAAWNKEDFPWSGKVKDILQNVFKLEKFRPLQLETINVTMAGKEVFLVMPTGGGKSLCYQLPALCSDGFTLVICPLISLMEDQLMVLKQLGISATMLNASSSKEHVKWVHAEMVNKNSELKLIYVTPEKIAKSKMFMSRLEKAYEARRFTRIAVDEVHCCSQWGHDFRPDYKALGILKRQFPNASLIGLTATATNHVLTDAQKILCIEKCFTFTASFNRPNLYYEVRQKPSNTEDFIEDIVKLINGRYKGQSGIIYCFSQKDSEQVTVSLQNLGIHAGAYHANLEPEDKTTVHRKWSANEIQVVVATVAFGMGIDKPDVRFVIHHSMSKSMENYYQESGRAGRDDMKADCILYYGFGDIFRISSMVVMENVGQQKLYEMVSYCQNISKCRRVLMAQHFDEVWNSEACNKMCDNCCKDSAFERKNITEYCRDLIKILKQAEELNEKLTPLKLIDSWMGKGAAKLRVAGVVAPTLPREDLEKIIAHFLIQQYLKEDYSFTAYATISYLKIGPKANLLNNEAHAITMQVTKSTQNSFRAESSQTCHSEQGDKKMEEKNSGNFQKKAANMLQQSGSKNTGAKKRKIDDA
Procedure, shortened: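 50 nM RECQ1T1 preincubated 15 min with compound in Tris pH 8.0 buffer with MgCl2, DTT, Tween-20 and 2.5 ug/ml poly(dI-dC); started with 200 nM TAMRA/BHQ-2 forked duplex and 2 mM ATP. Unwinding read as fluorescence (525/598 nm), two reads 2 h apart.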

[14] = Quantitative high throughput screen for delayed death inhibitors of the malarial parasite plastid, 96 hour incubation (AID 488745); note: nearly all actives have a fitted effect of over 70% in size; note: potency is the fitted concentration of half-maximal effect
Procedure, shortened: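 Luciferase-expressing P. falciparum in erythrocytes (2% hematocrit, 0.1% parasitemia) incubated with compound for 96 h at 37 C, 5% CO2, in RPMI 1640 with 0.5% Albumax. Growth inhibition read as decreased luminescence.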

[15] = Quantitative high throughput screen for delayed death inhibitors of the malarial parasite plastid, 48 hour incubation (AID 488752); note: nearly all actives have a fitted effect of over 65% in size; note: potency is the fitted concentration of half-maximal effect
Procedure, shortened: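 Erythrocytes infected with firefly luciferase-expressing P. falciparum (2% hematocrit, 0.1% parasitemia) cultured with compound for 48 h at 37 C, 5% CO2, in RPMI 1640/0.5% Albumax. Growth inhibition read as loss of luminescence.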

[16] = target: M-phase phosphoprotein 8 (Homo sapiens) (UniProt Q99549); assay: qHTS Validation Assay for Inhibitors for MPP8 Chromodomain Interactions with Methylated Histone Tails (AID 488949); note: nearly all actives have a fitted effect of over 55% in size; note: potency is the fitted concentration of half-maximal effect
Procedure, shortened: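 AlphaScreen proximity signal from streptavidin donor and Ni-chelate acceptor beads (10 ug/mL each) reported binding of MPP8 to trimethyl-K9 H3(1-18) peptide, both at 50 nM. The complex formed 30 min before a 30 min compound exposure at room temperature, in PBS pH 7.4.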

[17] = target: Transient receptor potential cation channel subfamily V member 1 (Homo sapiens) (UniProt Q8NER1); assay: HTS Assay for Compounds that Act as Enhancers of the Vanilloid Receptor 1 (AID 488979); note: 0% is about no effect
Transient receptor potential cation channel subfamily V member 1 (Homo sapiens), sequence (Q8NER1 whole entry, looked up): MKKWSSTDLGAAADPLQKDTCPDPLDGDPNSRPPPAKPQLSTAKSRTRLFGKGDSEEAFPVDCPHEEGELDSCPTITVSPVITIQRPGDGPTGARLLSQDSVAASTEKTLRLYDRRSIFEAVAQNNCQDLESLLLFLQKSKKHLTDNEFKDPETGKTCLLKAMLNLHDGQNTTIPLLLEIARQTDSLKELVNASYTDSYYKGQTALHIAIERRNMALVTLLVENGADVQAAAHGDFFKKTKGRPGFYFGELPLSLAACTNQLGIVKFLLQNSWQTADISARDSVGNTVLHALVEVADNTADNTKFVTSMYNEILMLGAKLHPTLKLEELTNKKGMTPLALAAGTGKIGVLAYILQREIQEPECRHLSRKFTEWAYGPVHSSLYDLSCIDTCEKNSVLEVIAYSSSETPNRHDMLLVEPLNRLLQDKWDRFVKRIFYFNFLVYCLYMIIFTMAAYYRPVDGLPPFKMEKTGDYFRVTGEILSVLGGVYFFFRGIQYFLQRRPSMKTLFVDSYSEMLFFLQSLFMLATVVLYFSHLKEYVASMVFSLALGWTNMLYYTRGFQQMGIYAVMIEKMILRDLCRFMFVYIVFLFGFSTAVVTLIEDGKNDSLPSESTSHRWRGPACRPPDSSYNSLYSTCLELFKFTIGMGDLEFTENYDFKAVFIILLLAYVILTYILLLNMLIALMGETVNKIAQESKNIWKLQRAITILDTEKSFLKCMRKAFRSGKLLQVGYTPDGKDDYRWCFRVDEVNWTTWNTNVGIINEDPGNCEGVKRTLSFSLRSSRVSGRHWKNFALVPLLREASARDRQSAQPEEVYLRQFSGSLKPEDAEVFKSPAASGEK
Procedure, shortened: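 TRPV1 cells loaded with Fluo-8 calcium dye; compound added and Ca2+ signal (ex 480/em 520 nm) followed 3 min, then capsaicin at EC20 added and read 2 more min to detect enhancement.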

[18] = target: Thyrotropin receptor (Homo sapiens) (UniProt P16473); assay: qHTS Assay for Antagonists of the Thyroid Stimulating Hormone Receptor (AID 488980); note: series mostly up to about 58 µM; 0% is about no effect
Thyrotropin receptor (Homo sapiens), sequence (P16473 whole entry, looked up): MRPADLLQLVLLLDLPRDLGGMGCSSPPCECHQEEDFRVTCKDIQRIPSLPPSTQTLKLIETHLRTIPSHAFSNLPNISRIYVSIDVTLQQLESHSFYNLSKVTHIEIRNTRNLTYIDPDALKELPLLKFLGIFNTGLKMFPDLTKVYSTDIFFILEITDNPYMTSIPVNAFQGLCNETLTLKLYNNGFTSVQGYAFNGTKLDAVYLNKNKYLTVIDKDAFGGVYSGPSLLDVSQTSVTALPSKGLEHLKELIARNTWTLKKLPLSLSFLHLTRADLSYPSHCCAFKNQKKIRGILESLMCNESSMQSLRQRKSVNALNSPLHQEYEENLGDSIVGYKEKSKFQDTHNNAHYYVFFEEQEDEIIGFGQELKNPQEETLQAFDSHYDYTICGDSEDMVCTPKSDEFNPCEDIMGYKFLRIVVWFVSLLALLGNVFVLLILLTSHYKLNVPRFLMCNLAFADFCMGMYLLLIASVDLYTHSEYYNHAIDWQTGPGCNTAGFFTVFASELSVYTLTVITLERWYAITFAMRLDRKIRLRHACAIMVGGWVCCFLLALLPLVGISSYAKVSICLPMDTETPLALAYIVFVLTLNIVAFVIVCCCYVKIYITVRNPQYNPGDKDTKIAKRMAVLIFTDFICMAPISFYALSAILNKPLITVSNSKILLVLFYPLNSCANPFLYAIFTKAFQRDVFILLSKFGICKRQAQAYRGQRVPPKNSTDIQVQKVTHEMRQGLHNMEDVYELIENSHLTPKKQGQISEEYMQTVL
Procedure, shortened: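 Inhibition of cAMP raised by EC80 TSH (4 nM final) was read by HTRF, with lysate cAMP competing against cAMP-d2 for cryptate antibody after 30 min at room temperature. The cells were transfected HEK293 held in phosphodiesterase inhibitor RO 20-1724 at 70 uM.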

[19] = target: Thyrotropin-releasing hormone receptor (Homo sapiens) (UniProt P34981); assay: qHTS for Small Molecule Agonists and Allosteric Enhancers of Human TRH Receptor: Validation Screen for Agonists (AID 493127;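 active = calcium activation more than 3 SD above the typical response in the agonist read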; note: 0% is about no effect); settings: TRH receptor agonist cell assay; at 2 µM; active compounds read high
Thyrotropin-releasing hormone receptor (Homo sapiens), sequence (P34981 whole entry, looked up): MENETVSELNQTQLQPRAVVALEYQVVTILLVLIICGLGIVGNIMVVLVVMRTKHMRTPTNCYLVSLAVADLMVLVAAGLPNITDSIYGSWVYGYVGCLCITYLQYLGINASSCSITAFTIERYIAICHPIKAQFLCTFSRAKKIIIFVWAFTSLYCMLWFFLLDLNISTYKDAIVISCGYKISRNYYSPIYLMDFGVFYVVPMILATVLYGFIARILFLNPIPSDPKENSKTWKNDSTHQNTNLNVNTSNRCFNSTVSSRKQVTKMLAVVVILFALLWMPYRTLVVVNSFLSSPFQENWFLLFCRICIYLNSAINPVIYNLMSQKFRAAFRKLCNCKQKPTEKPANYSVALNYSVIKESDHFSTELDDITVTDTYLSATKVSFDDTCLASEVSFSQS
Procedure, shortened: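 TRHR cells loaded with fluo-8 calcium dye; FDSS kinetic fluorescence (Ex 480/Em 530) read at 1 s/cycle after 23 nL compound addition. Agonist-mode calcium response recorded before the 10 nM TRH (EC20) addition.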

[20] = target: Galactokinase (Homo sapiens) (UniProt P51570); assay: qHTS Validation Assay for Inhibitors of Human Galactokinase (GALK) (AID 493189); note: 0% is about no effect
Galactokinase (Homo sapiens), sequence (P51570 whole entry, looked up): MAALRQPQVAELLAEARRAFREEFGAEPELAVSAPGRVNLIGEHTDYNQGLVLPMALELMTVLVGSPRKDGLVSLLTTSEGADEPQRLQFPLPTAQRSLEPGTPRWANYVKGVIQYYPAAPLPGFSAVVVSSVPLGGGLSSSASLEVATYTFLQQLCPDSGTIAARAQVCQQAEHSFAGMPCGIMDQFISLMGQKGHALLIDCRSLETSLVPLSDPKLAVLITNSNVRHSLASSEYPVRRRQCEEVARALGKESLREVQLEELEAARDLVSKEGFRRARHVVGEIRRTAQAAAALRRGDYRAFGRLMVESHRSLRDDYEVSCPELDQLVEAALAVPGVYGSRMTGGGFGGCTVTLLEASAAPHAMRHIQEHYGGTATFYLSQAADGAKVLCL
Procedure, shortened: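 Inhibition was measured as remaining ATP, detected by luciferase luminescence after a 1 h room-temperature reaction. Final conditions: 5 nM GALK, 100 uM galactose, 35 uM ATP, pH 8.0 HEPES buffer.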

[21] = Validation screen for small molecules that induce DNA re-replication in SW480 colon adenocarcinoma cells (AID 504364); note: potency is the fitted concentration of half-maximal effect
Procedure, shortened: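 SW480 cells (250/well) exposed 48 h at 37 C, 5% CO2, then Hoechst-stained 40 min. Nuclear DNA content imaged by fluorescence scanning (405 nm excitation, 500-530 nm emission); re-replication scored as increased nuclei with elevated intensity.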

[22] = target: Voltage-gated inwardly rectifying potassium channel KCNH2 (Homo sapiens) (UniProt Q12809); assay: qHTS Assay for Small Molecule Inhibitors of the Human hERG Channel Activity (AID 588834);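 note: lower thallium flux fluorescence means stronger hERG block; nearly all actives have a fitted effect of over 50% in size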; note: potency is the fitted concentration of half-maximal effect
Procedure, shortened: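 Kinetic FDSS fluorescence; U2OS + hERG BacMam (~100 virus particles/cell); FluxOR Tl+ flux; ~10 min cpd; AC50 (Hill).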

[23] = qHTS for differential inhibitors of proliferation of Plasmodium falciparum line GB4 (AID 1816); settings: Potency: Plasmodium falciparum GB4 proliferation inhibition;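 note: potency is the fitted concentration of half-maximal effect; parasite growth measured after 72 h incubation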
[24] = Validation screen for small molecules that induce DNA re-replication in MCF 10A normal breast cells (AID 463097); note: potency is the fitted concentration of half-maximal effect; nearly all actives have a fitted effect of over 60% in size
Procedure, shortened: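 Read-out is Hoechst total nuclear intensity by fluorescence scanning imager, flagging increased high-DNA-content nuclei. Compounds were incubated with MCF 10A cells for 48 hr (37 C, 5% CO2) before 40 min staining.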

[25] = target: Rap guanine nucleotide exchange factor 3 (Homo sapiens) (UniProt O95398); assay: Counterscreen qHTS for antagonist of cAMP-regulated guanine nucleotide exchange factor 3 (EPAC1) (AID 1645888);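 note: fluorescence loss as bound BODIPY-GDP is released from Rap1B; % of control where 0% means no effect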
Procedure, shortened: as §1

CN1/C(=C\C=C2/C(=O)Oc3ccccc3C2=O)C(C)(C)c2ccccc21
active: Potency [3] 20000 nM
inactive: Potency [1] | Potency [2]

Nc1nc(Cl)nc2c1ncn2[C@@H]1O[C@H](COP(=O)(O)OP(=O)(O)OP(=O)(O)O)[C@H](O)[C@H]1O
inactive: Potency [4] | outcome [5] | Potency [6] | Potency [7] | Potency [8] | Potency [9] | Potency [10] | Potency [11] | outcome [12] | outcome [13] | Potency [14] | Potency [15] | Potency [16] | outcome [17] | outcome [18] | activation [19] 6.94% | outcome [20] | Potency [21] | Potency [22]

Cc1c(C)c2c(c(C)c1O)CCC(C)(CN1CCN(c3cc(N4CCCC4)nc(N4CCCC4)n3)CC1)O2 (stereo not given)
inactive: Potency [4] | outcome [5] | outcome [12] | outcome [13] | outcome [17] | outcome [18] | activation [19] -7.62% | outcome [20]
active: Potency [6] 562 nM | Potency [23] 501 nM | Potency [7] 891 nM | Potency [8] 501 nM | Potency [9] 1260 nM | Potency [10] 355 nM | Potency [11] 891 nM | Potency [24] 4470 nM | Potency [14] 1650 nM | Potency [15] 1850 nM | Potency [16] 11200 nM | Potency [22] 7080 nM

Oc1ccccc1Cc1c(O)ccc2ccccc12
inactive: Potency [25]

CCOC(=O)C1CN(S(=O)(=O)c2ccc(C)cc2)c2ccccc2O1 (stereo not given)
inactive: Potency [25]

COc1cc2c(cc1O)CCC1C2CC[C@]2(C)[C@@H](O)CC[C@@H]12 (stereo not given in full)
active: Potency [10] 15800 nM | Potency [21] 4610 nM
inactive: Potency [4] | outcome [5] | Potency [6] | Potency [7] | Potency [8] | Potency [9] | Potency [11] | outcome [12] | outcome [13] | Potency [14] | Potency [15] | outcome [17] | outcome [18] | activation [19] 1% | outcome [20]

COc1ccc(C(NCC(=O)NC(C)c2ccc(Cl)cc2)c2ccccc2)cc1 (stereo not given)
inactive: Potency [3]

CCOC(=O)c1sc(NC(=O)CN2C(=O)NC3(CC(C)CC(C)(C)C3)C2=O)cc1C (stereo not given)
active: Potency [3] 89100 nM

O=c1cc(Cl)c(-c2ccccc2)nn1Cc1ccc(Cl)cc1
inactive: Potency [25]

O=C(COc1ccc(Cl)cc1Cl)NNC(=S)NCc1ccco1
inactive: Potency [25]
